Screens deposited in PubChem by Broad Institute.
Most compounds without a hit are left out; they make up all but 2.3% or so of the library.
ID4 binder: binders of human ID4 protein, primary screen, biochemical, small molecule microarray, single point | hit rate 1.2% among 31,000 | Flag-ID4 binding, fluorescence F/B | AID 624137, 2012 | calls only; call rule not given here;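 also: a binder raises fluorescence above local background on the spot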
Target sequence (P47928 whole entry, looked up): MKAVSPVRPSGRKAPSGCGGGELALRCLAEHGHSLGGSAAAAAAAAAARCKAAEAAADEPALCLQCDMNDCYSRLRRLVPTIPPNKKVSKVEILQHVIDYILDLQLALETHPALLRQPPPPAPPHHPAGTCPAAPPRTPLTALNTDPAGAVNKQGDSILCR
mut p53 react: mutant p53 pathway re-activators, primary screen, cell-based, SW480, luciferase, single point, HTS; SW480 PUMA-promoter luciferase, p53 mutant reactivation; activation, % at 9.98 µM; hit rate 1.5% among 28,000; in the data active = activation above about 52%; inconclusive = no clear call, values can overlap the other calls
Hits are given with their value; – = inactive; ? = inconclusive; · = no result shown; + = active, no number.

SMILES	ID4 binder	mut p53 react
CC(Sc1ncnc2sc3c(c12)CCCC3)C(=O)Nc1ccc(Br)cc1 (stereo unspecified)	–	–
Cc1ccc([N+](=O)[O-])c(OCCCSc2ncccn2)c1	–	67
COc1cccc2cc(C(=O)Nc3cccc(Cn4cccn4)c3)c(=O)oc12	–	57
COc1ccccc1N1C(=O)C2C(c3ccc(F)cc3)NC(Cc3ccccc3)(C(=O)O)C2C1=O (stereo unspecified)	–	–
CN(C)C(=O)[C@]1(CCS(=O)(=O)c2ccccc2)N=C(c2ccc(OCCCO)cc2)O[C@@H]1c1ccccc1	+	·
CCC1(C)Cc2c(sc3nnn(CC(=O)N(c4ccccc4)c4ccccc4)c(=O)c23)CO1 (stereo unspecified)	–	–
COC(=O)c1cc(OC)c(OC)cc1NC(=O)CSc1nc2ccccc2o1	–	105
O=C(CSc1nc(-c2ccc(Cl)cc2)cc(C(F)(F)F)n1)c1cccc([N+](=O)[O-])c1	–	–
CN(C)c1nc(N)nc(CSc2nnnn2C)n1	–	–
CC(C)c1ccccc1OCC(=O)Nc1ccccc1C(N)=O	–	–
COc1ccc(Cl)cc1NC(=O)CSc1nnc(-c2cc3cc(Br)ccc3o2)n1C	–	52
C[C@H](CO)N1C[C@H](C)[C@H](CN(C)C(=O)Nc2ccccc2)Oc2ncc(/C=C/c3ccccc3)cc2C1=O	+	–
COc1ccc(C)cc1S(=O)(=O)N(C)CC(=O)Nc1cccc(C(F)(F)F)c1	–	–
Cc1cccc(OCC(=O)Nc2cccc(-c3nc4ccccc4s3)c2)c1	–	59
CCOc1ccc(-c2nnc(SCC(=O)c3ccccc3N)n2C)cc1	–	67
COc1ccc(C)cc1NC(=O)CSc1nc(C)cc(-c2ccccc2)n1	–	–
COc1ccc(OC)c(NC(=O)Cn2cc(C(C)=O)c3ccccc32)c1	–	–
C[C@H]1CCCCO[C@@H](CN(C)C(=O)CCCN(C)C)[C@@H](C)CN([C@@H](C)CO)C(=O)c2cc(NC(=O)c3ccncc3)ccc2O1	–	–
C[C@H](CO)N1C[C@H](C)[C@H](CN(C)C(=O)Nc2ccccc2F)Oc2ncc(-c3ccc(F)cc3)cc2C1=O	–	–
O=C(CSc1nnc(-c2ccccc2Cl)n1-c1ccccc1)N1CCc2ccccc21	–	–
C[C@H](CO)N1C[C@H](C)[C@@H](CN(C)C)Oc2ncc(-c3ccncc3)cc2C1=O	–	–
O=C(CSc1nnc(-c2ccc(Cl)cc2)o1)N1c2ccccc2Sc2ccccc21	–	–
Nc1nc(-c2ccco2)nn1C(=O)c1ccco1	–	–
C[C@@H]1O[C@@H](OC[C@H]2O[C@@H](OCc3ccccc3)[C@H](O)[C@@H](O)[C@@H]2O)[C@H](O)[C@H](O)[C@H]1O	·	–
Cc1cc(N(CC(=O)Nc2cccc([N+](=O)[O-])c2C)S(C)(=O)=O)ccc1Br	–	–
SMILES	ID4 binder	mut p53 react
CC(Oc1ccc(Br)cc1)C(=O)Nc1ccccc1[N+](=O)[O-] (stereo unspecified)	–	–
COC(=O)c1c(NC(=S)Nc2ccc(CC(=O)O)cc2)sc(C)c1C	+	–
Cc1ccc(C)c(OCC(=O)Nc2cc(C(=O)O)cc(C(=O)O)c2)c1	–	–
O=C(CC1(O)C(=O)Nc2ccccc21)c1ccc(NC(=O)C2CC2)cc1 (stereo unspecified)	–	?
Cc1noc(C)c1NC(=O)N(C)C[C@@H]1OCCCC[C@H](C)Oc2ccc(NS(=O)(=O)c3cccs3)cc2C(=O)N([C@@H](C)CO)C[C@@H]1C	+	–
CNC[C@H]1Oc2ncc(C3=CCCC3)cc2C(=O)N([C@H](C)CO)C[C@H]1C	+	–
C=C1CC[C@@]2(OC1)O[C@H]1CC3[C@@H]4CC=C5C[C@H](O[C@@H]6OC[C@H](O)[C@H](O)[C@H]6O[C@@H]6O[C@@H](C)[C@H](O)[C@@H](O)[C@H]6O)C[C@@H](O)[C@]5(C)C4CC[C@]3(C)[C@H]1[C@@H]2C (stereo partly specified)	–	–
COC(=O)c1cccc(NC(=O)COc2ccc(I)cc2)c1	–	–
Cc1ccc(-c2cnc(-c3ccc(Br)cc3)o2)cc1	–	72
C[C@H](CO)N1C[C@H](C)[C@@H](CN(C)C(=O)Nc2ccccc2)Oc2ccc(NC(=O)Cn3cnnn3)cc2CC1=O	+	–
C[C@H](CO)N1C[C@H](C)[C@H](CN(C)S(=O)(=O)c2cn(C)cn2)Oc2cc(C3=CCCCC3)ccc2S1(=O)=O	–	·
CC(=O)Nc1ccc(C(=O)CSc2nc(-c3ccccc3)cs2)cc1	–	88
O=C(CSc1ncnc2sc(-c3ccccc3)cc12)NC1CCCCC1	–	–
COc1ccc(CC(=O)Nc2cccc(-c3nnc(-c4ccc(C)cc4)o3)c2)cc1OC	–	–
